In all, about 68,000 sequences were measured (“fluorescence intensity (a.u.)”: median about 9,100, highest 2% from about 16,000 on). The entries come from a sample that favours the highest values as a whole.
Each sequence was assayed against OsWRKY34 (Oryza sativa, UniProt Q0JBA9 1-250) (assay: protein-binding microarray (RPBM); PBS, 2% BSA, 51.3 ng/ul salmon testes DNA, 50 uM zinc acetate, 200 nM TF, 25 C, 1 h; high values mean tight binding). Settings: protein: recombinant; tags: N-terminal polyhistidine and DsRed monomer fusion (pET32a); label: CyDye5-dUTP incorporated in the synthesized complementary strand; 3' TTTTT single-stranded linker to array surface; dsDNA, one strand shown.
Sequence of OsWRKY34 (Q0JBA9 entry or part of it): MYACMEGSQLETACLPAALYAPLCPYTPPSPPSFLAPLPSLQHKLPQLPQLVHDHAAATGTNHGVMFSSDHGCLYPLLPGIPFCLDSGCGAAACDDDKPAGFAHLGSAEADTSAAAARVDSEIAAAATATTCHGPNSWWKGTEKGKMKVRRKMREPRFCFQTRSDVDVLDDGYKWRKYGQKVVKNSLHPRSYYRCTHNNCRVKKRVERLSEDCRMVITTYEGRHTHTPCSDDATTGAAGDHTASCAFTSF
In short: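 The binding signal for each feature is its fluorescence intensity in arbitrary units. An Axon 4000B scanner was used to read a custom Agilent array that had been made double-stranded with Cy5-dUTP primer extension, blocked with 2% BSA, incubated at 25 °C for 1 h with 200 nM protein in PBS, 2% BSA, salmon testes DNA and 50 µM zinc acetate, and washed. The protein was an N-terminal polyhistidine–DsRed transcription factor fusion from E. coli BL21-CodonPlus, purified on Ni–NTA.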
In the case of “AGAGGAGGAGAGTGGTGGTGGTGCGAGAGGGAGGGAGATGCGGAGTCACCTAGTGCAG”, the binding signal is reported as 9230 fluorescence intensity (a.u.).
“CTTTAATTTTAATTAGAGTTTCTTGCATCGGTTTCCAATGCGGAGTCACCTAGTGCAG” was tested, and the binding signal was 27700 fluorescence intensity (a.u.).
With “AAAAGCCGGTCTCCTTCATCTTCCCGTCCGTAAACCCTAACGGAGTCACCTAGTGCAG” the binding signal was 10600 fluorescence intensity (a.u.).
For “AGGTGGTTGGTGAGGTTTGCTTTGCACGATCGAGTGAGGACGGAGTCACCTAGTGCAG”, the binding signal was 10500 fluorescence intensity (a.u.).
In the case of “AAATTTGAAGTAGTTTGACTTTGACCAAAGTCAAAACATCCGGAGTCACCTAGTGCAG”, the binding signal is reported as 17600 fluorescence intensity (a.u.).
“GGCTGCCTGTGCATGGGAGGCGATGTGAGGGTGGGCAGGGCGGAGTCACCTAGTGCAG” was tested, and the binding signal was 9440 fluorescence intensity (a.u.).
For “TTTAGATTTATTTTTTGTGACATAGGGAGTACTTTTTTTTCGGAGTCACCTAGTGCAG”, the binding signal was 9200 fluorescence intensity (a.u.).
For “GGAGGGTTAGATCACCAGGGGCGGGTTGATGCAAAAAATTCGGAGTCACCTAGTGCAG”, the binding signal was 17000 fluorescence intensity (a.u.).
For “CAAAATGTTTGACATCGTTGACTTTTTAGCACATGTTTGACGGAGTCACCTAGTGCAG”, the binding signal was 15300 fluorescence intensity (a.u.).
In the case of “GAGTTTTTACTTTGTAATGTTTGACCACTCGTCTTATTCACGGAGTCACCTAGTGCAG”, the binding signal is reported as 8880 fluorescence intensity (a.u.).
With “GGAGGGTGGAGGGCGGAGGACGGAGGTGGTGGCGCCGCGCCGGAGTCACCTAGTGCAG” the binding signal was 9550 fluorescence intensity (a.u.).
“TACTACACTATTAATATATGGTCCAACCTGTCATACACACCGGAGTCACCTAGTGCAG” was tested, and the binding signal was 10700 fluorescence intensity (a.u.).
In the case of “GTGGAGGTCGGGGTCGGGGAGGATGAGGAGGAGGGTGTGGCGGAGTCACCTAGTGCAG”, the binding signal is reported as 10100 fluorescence intensity (a.u.).
For “CGTGGCCCATCTCCAATTCTCCAGTTGCTTCCTTTTCGTTCGGAGTCACCTAGTGCAG”, the binding signal was 12600 fluorescence intensity (a.u.).
In the case of “TGGGGTCATGTTTGTACTTTGGCAACTGGTCGACTTCATACGGAGTCACCTAGTGCAG”, the binding signal is reported as 18400 fluorescence intensity (a.u.).
For “CTGCGCTCTCCATTGTTTTGTGTTGTGTTTGTTTGCAGTCCGGAGTCACCTAGTGCAG”, the binding signal was 17700 fluorescence intensity (a.u.).
For “TCCTCTTGCAATCATTCACTCTCCTTGCTCGATTCTATAACGGAGTCACCTAGTGCAG”, the binding signal was 11300 fluorescence intensity (a.u.).
In the case of “TTGGTTGGTTGGTTTGGTGGGCGGCGGTGCCGGAGGAAGACGGAGTCACCTAGTGCAG”, the binding signal is reported as 21900 fluorescence intensity (a.u.).
“CATGTTGTTCTGTTTGATGTTGCCCACTACGGTCTTTAGTCGGAGTCACCTAGTGCAG” was tested, and the binding signal was 10900 fluorescence intensity (a.u.).
For “CCATTGACTTTTTGTCCAACGTTTGACCATTCGTCTTATTCGGAGTCACCTAGTGCAG”, the binding signal was 17000 fluorescence intensity (a.u.).
“CTGGGAGGGAGGGGAGGGAGCGCCGCCTTTGCCACTATCGCGGAGTCACCTAGTGCAG” was tested, and the binding signal was 16900 fluorescence intensity (a.u.).
With “ATCTTAACCGCAACAGCTTTGCATCTTTTTAGTACCTATTCGGAGTCACCTAGTGCAG” the binding signal was 8170 fluorescence intensity (a.u.).
With “GACGAATGGTCAAACACGTACTAAAAAGTCAACGGTGTCACGGAGTCACCTAGTGCAG” the binding signal was 12200 fluorescence intensity (a.u.).

— PMC7819943, “Rice protein-binding microarrays: a tool to detect cis-acting elements near promoter regions in rice”
